# Assay results published in PubChem BioAssay (NCATS).
# Activity calls are given as the source filed them. Where a call stands in place of a potency, no number is given. Calls come from the whole dose curve; as a rule, active = well fitted curve in the direction sought with a large enough effect; inconclusive = small, poorly fitted or top-dose-only effect, or another doubt; inactive = no such curve, though single readings can be large; an effect the other way counts as inactive or inconclusive.
# Experiment: Cellular Toxicity (caspase-3) BJ (AID 658)
# Settings: BJ fibroblasts, luminescence; Potency: caspase-3 activation; series mostly up to 91.7 µM
# Summary of the method: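 Luminescent aminoluciferin-substrate cleavage reports caspase 3/7 activity in normal human BJ fibroblasts after 16 hr compound exposure at 37 °C. Normalized to DMSO (basal) and 10 uM staurosporine (100%); AC50 from Hill fit of concentration-response.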
# Potency is the fitted concentration of half-maximal effect.
row,Compound,Potency
1,Cc1ncc([N+](=O)[O-])n1CCO,inactive
2,Cc1noc(NS(=O)(=O)c2ccc(N)cc2)c1C,inactive
3,CC[C@H](C)C(=O)O[C@H]1C[C@@H](C)C=C2C=C[C@H](C)[C@H](CC[C@@H]3C[C@@H](O)CC(=O)O3)[C@H]21,inactive
4,CN(C)c1ccc(C(=C2C=CC(=[N+](C)C)C=C2)c2ccc(N(C)C)cc2)cc1,15.8 µM (active)
5,Cc1ccnc2c1NC(=O)c1cccnc1N2C1CC1,inactive
6,O=C(N[C@H](CO)[C@H](O)c1ccc([N+](=O)[O-])cc1)C(Cl)Cl,inactive
7,Cc1cc(NS(=O)(=O)c2ccc(N)cc2)no1,inactive
8,Cc1nnc(NS(=O)(=O)c2ccc(N)cc2)s1,inactive
9,NC(N)=NC(N)=NCCc1ccccc1,inactive
10,O=C(O)c1cc(=O)[nH]c(=O)[nH]1,inactive
11,CC1=NN(c2ccccc2)C(=O)C1,inactive
12,C[C@]12C=CC(=O)C=C1CC[C@@H]1[C@@H]2C(=O)C[C@@]2(C)[C@H]1CC[C@]2(O)C(=O)CO,inactive
13,COc1ccc2cc3[n+](cc2c1OC)CCc1cc2c(cc1-3)OCO2,inactive
14,N=C(N)c1ccc(OCCCCCOc2ccc(C(=N)N)cc2)cc1,inactive
15,NNC(=O)c1ccncc1,inactive
16,CC(=O)[C@H]1CC[C@H]2[C@@H]3CCC4=CC(=O)CC[C@]4(C)[C@H]3CC[C@]12C,inactive
17,CCc1cc(C(N)=S)ccn1,inactive
18,CC(=O)Oc1ccccc1C(=O)Nc1ncc([N+](=O)[O-])s1,inactive

# Experiment: Cellular Toxicity (caspase-3) MRC-5 (AID 659)
# Settings: MRC-5 cells, luminescence; Potency: caspase-3 activation; series mostly up to 91.7 µM
# Summary of the method: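 Luminescence from caspase-cleaved aminoluciferin substrate (Caspase-Glo 3/7, 1 hr RT) reports caspase 3/7 activity in MRC-5 lung fibroblasts after 16 hr compound exposure. Normalized to DMSO basal and 10 uM staurosporine as 100%; AC50 from Hill fits.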
row,Compound,Potency
1,Cc1ncc([N+](=O)[O-])n1CCO,inactive
2,Cc1noc(NS(=O)(=O)c2ccc(N)cc2)c1C,inactive
3,CC[C@H](C)C(=O)O[C@H]1C[C@@H](C)C=C2C=C[C@H](C)[C@H](CC[C@@H]3C[C@@H](O)CC(=O)O3)[C@H]21,inactive
4,CN(C)c1ccc(C(=C2C=CC(=[N+](C)C)C=C2)c2ccc(N(C)C)cc2)cc1,6.31 µM (active)
5,Cc1ccnc2c1NC(=O)c1cccnc1N2C1CC1,inactive
6,O=C(N[C@H](CO)[C@H](O)c1ccc([N+](=O)[O-])cc1)C(Cl)Cl,inactive
7,Cc1cc(NS(=O)(=O)c2ccc(N)cc2)no1,inactive
8,Cc1nnc(NS(=O)(=O)c2ccc(N)cc2)s1,inactive
9,NC(N)=NC(N)=NCCc1ccccc1,inactive
10,O=C(O)c1cc(=O)[nH]c(=O)[nH]1,inactive
11,CC1=NN(c2ccccc2)C(=O)C1,inactive
12,C[C@]12C=CC(=O)C=C1CC[C@@H]1[C@@H]2C(=O)C[C@@]2(C)[C@H]1CC[C@]2(O)C(=O)CO,inactive
13,COc1ccc2cc3[n+](cc2c1OC)CCc1cc2c(cc1-3)OCO2,inactive
14,N=C(N)c1ccc(OCCCCCOc2ccc(C(=N)N)cc2)cc1,inactive
15,NNC(=O)c1ccncc1,inactive
16,CC(=O)[C@H]1CC[C@H]2[C@@H]3CCC4=CC(=O)CC[C@]4(C)[C@H]3CC[C@]12C,inactive
17,CCc1cc(C(N)=S)ccn1,inactive
18,CC(=O)Oc1ccccc1C(=O)Nc1ncc([N+](=O)[O-])s1,inactive

# Experiment: Cellular Toxicity (caspase-3) Mesangial (AID 660);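 note: combined caspase 3 and 7 activity read by Caspase-Glo luminescence; cells exposed to compound for 16 h before the caspase read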
# Settings: mesangial cells; Potency: caspase-3 activation; series mostly up to 91.7 µM
# Summary of the method: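 Human renal glomerular mesangial cells, 1000/well, 5 h at 37 C before 16 h compound treatment. Caspase-Glo 3/7 luminescence after 20 min; normalized to DMSO and 100 uM tamoxifen, AC50 from Hill fit.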
row,Compound,Potency
1,Cc1ncc([N+](=O)[O-])n1CCO,inactive
2,Cc1noc(NS(=O)(=O)c2ccc(N)cc2)c1C,inactive
3,CC[C@H](C)C(=O)O[C@H]1C[C@@H](C)C=C2C=C[C@H](C)[C@H](CC[C@@H]3C[C@@H](O)CC(=O)O3)[C@H]21,inactive
4,CN(C)c1ccc(C(=C2C=CC(=[N+](C)C)C=C2)c2ccc(N(C)C)cc2)cc1,31.6 µM (active)
5,Cc1ccnc2c1NC(=O)c1cccnc1N2C1CC1,inactive
6,O=C(N[C@H](CO)[C@H](O)c1ccc([N+](=O)[O-])cc1)C(Cl)Cl,inactive
7,Cc1cc(NS(=O)(=O)c2ccc(N)cc2)no1,inactive
8,Cc1nnc(NS(=O)(=O)c2ccc(N)cc2)s1,inactive
9,NC(N)=NC(N)=NCCc1ccccc1,inactive
10,O=C(O)c1cc(=O)[nH]c(=O)[nH]1,inactive
11,CC1=NN(c2ccccc2)C(=O)C1,inactive
12,C[C@]12C=CC(=O)C=C1CC[C@@H]1[C@@H]2C(=O)C[C@@]2(C)[C@H]1CC[C@]2(O)C(=O)CO,inactive
13,COc1ccc2cc3[n+](cc2c1OC)CCc1cc2c(cc1-3)OCO2,inactive
14,N=C(N)c1ccc(OCCCCCOc2ccc(C(=N)N)cc2)cc1,inactive
15,NNC(=O)c1ccncc1,inactive
16,CC(=O)[C@H]1CC[C@H]2[C@@H]3CCC4=CC(=O)CC[C@]4(C)[C@H]3CC[C@]12C,inactive
17,CCc1cc(C(N)=S)ccn1,inactive
18,CC(=O)Oc1ccccc1C(=O)Nc1ncc([N+](=O)[O-])s1,inactive

# Experiment: Cellular Toxicity (caspase-3) SK-N-SH (AID 661)
# Settings: SK-N-SH caspase-3 activation, qHTS; series mostly up to 91.7 µM
# Summary of the method: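 Human SK-N-SH neuroblastoma cells, 1500/well, were exposed to compounds for 16 hours at 37 °C. Caspase-Glo 3/7 luminescence was normalized to DMSO (basal) and 10 uM staurosporine (100%), and AC50 came from a Hill fit.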
row,Compound,Potency
1,Cc1ncc([N+](=O)[O-])n1CCO,inactive
2,Cc1noc(NS(=O)(=O)c2ccc(N)cc2)c1C,inactive
3,CC[C@H](C)C(=O)O[C@H]1C[C@@H](C)C=C2C=C[C@H](C)[C@H](CC[C@@H]3C[C@@H](O)CC(=O)O3)[C@H]21,inactive
4,CN(C)c1ccc(C(=C2C=CC(=[N+](C)C)C=C2)c2ccc(N(C)C)cc2)cc1,10 µM (active)
5,Cc1ccnc2c1NC(=O)c1cccnc1N2C1CC1,inactive
6,O=C(N[C@H](CO)[C@H](O)c1ccc([N+](=O)[O-])cc1)C(Cl)Cl,inactive
7,Cc1cc(NS(=O)(=O)c2ccc(N)cc2)no1,inactive
8,Cc1nnc(NS(=O)(=O)c2ccc(N)cc2)s1,inactive
9,NC(N)=NC(N)=NCCc1ccccc1,inactive
10,O=C(O)c1cc(=O)[nH]c(=O)[nH]1,inactive
11,CC1=NN(c2ccccc2)C(=O)C1,inactive
12,C[C@]12C=CC(=O)C=C1CC[C@@H]1[C@@H]2C(=O)C[C@@]2(C)[C@H]1CC[C@]2(O)C(=O)CO,inactive
13,COc1ccc2cc3[n+](cc2c1OC)CCc1cc2c(cc1-3)OCO2,inactive
14,N=C(N)c1ccc(OCCCCCOc2ccc(C(=N)N)cc2)cc1,inactive
15,NNC(=O)c1ccncc1,inactive
16,CC(=O)[C@H]1CC[C@H]2[C@@H]3CCC4=CC(=O)CC[C@]4(C)[C@H]3CC[C@]12C,inactive
17,CCc1cc(C(N)=S)ccn1,inactive
18,CC(=O)Oc1ccccc1C(=O)Nc1ncc([N+](=O)[O-])s1,inactive
